Screening data from PubChem BioAssay.
G9a block = G9a (human) methyltransferase inhibition. 350,000 compounds, 8.8% hits. Potency, µM (doses to about 102 µM), for the others: at the top dose activity, negative = inhibition, hits mostly inhibitors. Q96KQ7. G9a H3K9 monomethylation, AlphaScreen, 2 h; note: % is set by controls: 0 for no effect and ±100 for the full control effect; nearly all actives have a fitted effect of over 75% in size
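Quantitative HTS format: methyltransferase activity on a biotin-tagged H3K9 peptide is measured by AlphaScreen, using a rabbit anti-monomethyl-H3K9 antibody with streptavidin donor and anti-IgG acceptor beads. Final levels are 20 nM enzyme, 500 nM peptide, 20 uM SAM; 2 h RT.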
JMJD2A Tudor inh = inhibitors of human JMJD2A Tudor domain. AlphaScreen JMJD2A-Tudor / H3K4me3 peptide binding. O75164. Potency, µM (doses to about 114 µM), without a hit: at the highest dose activity change, negative = inhibition, usual class: inhibitors. AID 504339. 390,000 compounds, 4.4% hits; note: % is set by controls: 0 for no effect and ±100 for the full control effect; nearly all actives have a fitted effect of over 50% in size
GLS inhibitor = glutaminase GLS (human) inhibition; O94925; GLS enzymatic activity, qHTS titration; Potency, µM (series often up to 45.5 µM), for the others: at the top dose activity change, negative = inhibition, most hits filed as inhibitors; 410,000 compounds, 0.21% hits; note: % is set by controls: 0 for no effect and ±100 for the full control effect
Target sequence (O94925 whole entry, looked up): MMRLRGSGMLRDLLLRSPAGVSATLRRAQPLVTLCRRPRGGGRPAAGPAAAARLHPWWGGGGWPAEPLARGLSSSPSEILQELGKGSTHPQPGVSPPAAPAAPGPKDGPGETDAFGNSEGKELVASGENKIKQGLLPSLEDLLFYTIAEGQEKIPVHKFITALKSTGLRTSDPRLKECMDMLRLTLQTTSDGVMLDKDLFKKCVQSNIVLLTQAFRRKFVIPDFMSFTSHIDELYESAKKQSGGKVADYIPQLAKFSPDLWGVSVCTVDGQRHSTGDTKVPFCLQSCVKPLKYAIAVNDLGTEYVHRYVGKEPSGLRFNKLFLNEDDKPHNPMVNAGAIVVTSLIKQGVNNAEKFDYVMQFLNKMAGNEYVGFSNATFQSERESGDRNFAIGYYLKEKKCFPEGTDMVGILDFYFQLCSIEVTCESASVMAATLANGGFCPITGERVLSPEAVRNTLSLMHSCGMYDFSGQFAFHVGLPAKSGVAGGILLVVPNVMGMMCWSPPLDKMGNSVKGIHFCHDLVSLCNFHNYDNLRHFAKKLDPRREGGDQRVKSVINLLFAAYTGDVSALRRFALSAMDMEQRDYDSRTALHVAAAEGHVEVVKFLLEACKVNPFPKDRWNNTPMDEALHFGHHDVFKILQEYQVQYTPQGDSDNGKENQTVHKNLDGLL
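Assay buffer: 45 mM KH2PO4 pH 8.2, 0.02% Tween-20. hKGA acts on L-glutamine (1 mM solution added); product glutamate is reported by an oxidase/peroxidase Amplex Red coupling, with fluorescence taken at baseline and 30 min.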
BAZ2B inh = inhibitors of human BAZ2B bromodomain | Potency, µM (top dose mostly 114 µM), for the others: top-dose activity change, negative = inhibition, hits mostly inhibitors | AID 504333 | Q9UIF8 | 360,000 compounds, 4.4% hits | AlphaScreen BAZ2B-H3K14Ac peptide displacement; note: % is set by controls: 0 for no effect and ±100 for the full control effect; nearly all actives have a fitted effect of over 60% in size
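BAZ2B 50 nM plus b-H3(5-23)K14Ac 50 nM, PBS pH 7.4/0.01% Tween-20, 30 min RT; compound added (max 110 uM), 30 min RT; streptavidin donor/Ni-chelate acceptor beads 10 ug/mL final, 20 min dark; AlphaScreen read.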
HP1b chromo inh = HP1-beta chromodomain-methylated histone interaction inhibition. 390,000 compounds, 0.56% hits. AlphaScreen HP1-beta / biotin-H3K9me3 peptide binding. Potency, µM (series often up to 114 µM), inactives show at the highest dose activity change, negative = inhibition, usual class: inhibitors. P83916; note: nearly all actives have a fitted effect of over 70% in size
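Compound inhibition of the preformed complex between 50 nM HP1-beta and 50 nM biotinylated H3K9me3 peptide was read by AlphaScreen. Buffer was PBS pH 7.4 with 0.01% Tween-20. Incubations ran 30 min at room temperature, with 10 ug/mL donor/acceptor beads.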
The depositor's hits bear a star; u = inconclusive; x = no result given; [ ] = dose if it differs, or a comment. The list is not random: actives were taken first. Their share in the collection is about 10%. Calls come from the whole dose curve; as a rule, active = well fitted curve in the direction sought with a large enough effect; inconclusive = small, poorly fitted or top-dose-only effect, or another doubt; inactive = no such curve, though single readings can be large; an effect the other way counts as inactive or inconclusive. Potency is the fitted concentration of half-maximal effect.

SMILES	G9a block	JMJD2A Tudor inh	GLS inhibitor	BAZ2B inh	HP1b chromo inh
O=[N+]([O-])c1ccccc1/C=C/C=N/n1c(-c2ccco2)n[nH]c1=S	-131%	22µM*	u	u	-15%
Cc1cccc(N2C(=O)C(O)=C(C(=O)c3cccs3)C2c2ccccc2)n1 (centres undefined)	-49%	-6%	68%	-16%	47%
CCN(CC)CCCn1c(=S)[nH]c2ncccc2c1=O	50µM*	8.9µM*	10%	-9%	u
COc1ccc(NC(=O)c2c(NC(=O)C(F)(F)F)sc3c2CCCCC3)cc1	u	-34%	-1%	-37%	-7%
CC(=O)c1ccc(N2CCN(c3ncnc4c3c(-c3ccccc3)cn4-c3cccc(C)c3)CC2)cc1	-18%[59 µM]	-32%	-12%	u	7%
NCCN1C(=O)S/C(=C\c2ccc3c(c2)OCO3)C1=O	45µM*	-6%	1%	-17%	-8%
CCn1c(SCc2nc3ccccc3s2)nnc1-c1cccs1	2%[12.7 µM]	-13%	2%	8%	26%
CCOC(=O)C1CCCN(CCC(=O)Nc2ccc(Br)cc2)C1 (centres undefined)	x	3%	5%	-4%	33%
O=C(C1=C(O)C(=O)N(Cc2ccco2)C1c1cccc(O)c1)c1ccco1 (centres undefined)	50µM*	-13%	-6%	-18%	26%
O=C(c1ccc(Cl)cc1Cl)N1CCC(c2nc3c(nnn3Cc3ccco3)c(=O)[nH]2)CC1	45µM*	-10%	25%	-7%	11%
O=c1c2ccccc2ncn1-c1ccc([N+](=O)[O-])cc1Cl	-4%	-14%	-7%	-20%	15%
COc1cccc2c1-c1c(C(=O)O)cccc1C2=O	u	13%	-2%	-29%	33%
COc1cccc(C2NC(=O)c3sc(=S)n(-c4ccccc4)c3N2)c1 (centres undefined)	40µM*	-26%	24%	-31%	28%
CC1CC(=O)Nc2ccccc2N1C(=O)Cn1cnc2ccccc2c1=O (centres undefined)	7%[12.7 µM]	1%	0%	9%	38%
CCOC(=O)c1ccc(N2C(=O)CC(N3CCCC(C)C3)C2=O)cc1 (centres undefined)	10µM*	-6%	0%	4%	40%
N#Cc1c(NCCN)nc(NCc2ccccc2)c2c1CCN(Cc1ccccc1)C2	45µM*	u	2%	u	-15%
COc1ccc(/C=C/C(=O)Nc2ccc3nc4n(c(=O)c3c2)CCCC4)cc1OC	-8%	-4%	-5%	14%	41%
CCOC(=O)C1=CC[C@@H](c2ccccc2)N(S(=O)(=O)c2ccc(C)cc2)[C@H]1C=C(C)C	x	x	-9%	x	x
Cc1nc2nc(SCC(N)=O)[nH]c2cc1Br	u	-2%	-2%	58%	47%
S=C(NCc1ccncc1)NC1CCCC1	50µM*	-10%	2%	-17%	20%
CC1CCCN(C(=O)COC(=O)c2cc([N+](=O)[O-])ccc2N2CCOCC2)C1 (centres undefined)	u	-21%	-1%	5%	-26%
CC(=O)c1ccc(S(=O)(=O)NCCOc2ccccc2)cc1	x	x	-3%	x	x
O=C(CCn1cccc1)NCc1ccc2c(c1)OCO2	u	u	-1%	50µM*	u
Cc1ccccc1NC(=O)CCC(=O)N/N=C/c1ccncc1	7.1µM*	-18%[11.4 µM]	-12%	u	62%
O=C(CCC(=O)CCN1CCCCC1)CCN1CCCCC1	13µM*	-12%	11%	-3%	u
SMILES	G9a block	JMJD2A Tudor inh	GLS inhibitor	BAZ2B inh	HP1b chromo inh
C=CC[C@H]1Cc2c(cccc2[N+](=O)[O-])[C@H](CC=C)N1	-10%[59 µM]	-31%	0%	40µM*	26%
Cc1cc2n(n1)SC(Nc1cc(Cl)ccc1Cl)N2 (centres undefined)	7.9µM*	-32%	2%	2%	-4%
O=C(N/N=C/c1cc2c(cc1[N+](=O)[O-])OCO2)c1ccccn1	x	u	-13%	x	42%
COC(=O)N/N=C/c1cc(C)n(-c2ccc(F)cc2)c1C	u	-36%	-1%	u	8%
CC(C)NC(=S)n1cc(C(=O)c2cc(Cl)cc(Cl)c2O)cn1	-24%	u	8%	-12%	-22%
CCN(c1ccc(NS(=O)(=O)c2cc(Cl)ccc2Cl)cc1)C(C)C	7.1µM*	50µM*	35%	35µM*	u
Cc1sc(N)nc1-c1ccccc1	-50%	-31%	-4%	-13%	-6%
CC1(NC(=O)Cc2c(F)cccc2Cl)CCS(=O)(=O)C1 (centres undefined)	x	-4%	2%	x	36%
COc1ccc(C(C#N)=C2C=CC(=NO)C=C2)cc1	2.2µM*	16µM*	u	14µM*	40µM*
CCOCCCNS(=O)(=O)c1ccc(NC(=O)c2ccc(OC)c([N+](=O)[O-])c2)cc1	11%	11µM*	-5%	0%	-15%
CCOc1ccc(N=C2Sc3nc4ccc(C)cc4cc3CN2CCOC)cc1	u	-18%	-3%	u	12%
Cc1ccc(C2(C)NC(=O)N(CC(=O)Nc3ccc(Cl)c(S(=O)(=O)N4CCCCC4)c3)C2=O)cc1 (centres undefined)	40µM*	-27%	-1%	-2%	16%
COc1ccc(NC2CCCN(C(=O)CSc3ccccc3)C2)cc1 (centres undefined)	35µM*	u	0%	u	-14%
COc1cc(C(=O)NCc2nnc(SCC(=O)Nc3nccs3)o2)cc(OC)c1OC	-3%	u	3%	45µM*	36%
O=C(CSc1nc2ccccc2o1)N/N=C/c1ccccc1	-40%[59 µM]	9%[57.1 µM]	-4%	-18%	55%
Cc1cc(NC(=O)c2cncc(Br)c2)n(-c2ccccn2)n1	12%	-6%	-11%	50µM*	29%
CCOC(=O)N1CCc2c(sc(N)c2C#N)C1	20µM*	-20%	15%	-25%	20%
COc1ccc(C2/C(=C(/O)c3ccc(C)cc3)C(=O)C(=O)N2c2ccccn2)cc1 (centres undefined)	45µM*	-22%	-2%	-13%	3%
Cc1ccc2ccc3ccc(C)nc3c2n1	x	-24%	2%	12%	29%
O=C(Nc1nnc(-c2ccc(F)cc2)o1)C1CCCN1S(=O)(=O)c1cccs1 (centres undefined)	u	45µM*	9%	79µM*	35%
COc1ccc(N/N=C(/Oc2ccc([N+](=O)[O-])cc2)C(C)=O)cc1	u	-26%	11%	u	-20%
CCc1cc(C(=O)N2CCCC(CCC(=O)NCc3cccc(OC)c3)C2)no1 (centres undefined)	x	1%	1%	4%	29%
Cc1cccc(N(C)C(=O)Cn2cnc3nc4c(cc3c2=O)CCCC4)c1	0%[59 µM]	-12%	-5%	-5%	9%[57 µM]
